From PubChem
uPA generation: inhibitors of cell surface uPA generation; cell surface uPA generation assay, qHTS; Potency, µM (titrated, usually from 38.3 µM), hits mostly inhibitors; 0.31% of 330,000 active; AID 540303; active = well fitted inhibition curve with a large enough effect; inconclusive = small, poorly fitted or top-dose-only effect; inactive = no such curve, though single readings can be large or run the other way; tested in mouse RAW 264.7 cells; note: nearly all actives have a fitted effect of over 55% in size
TDP1 cell CPT: DT40-hTDP1 cell growth loss with CPT | chicken DT40 Tdp1-/-;hTDP1 cells + 20 nM CPT, ATP luminescence, 48 h | Potency, µM (doses to about 46.2 µM), usual class: inhibitors | 12% of 420,000 active | AID 686979; note: nearly all actives have a fitted effect of over 55% in size
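Chicken DT40 Tdp1-/- cells stably complemented with human TDP1 were seeded at 400 cells/well in medium containing 20 nM camptothecin, exposed to pin-transferred compounds, and grown at 37 °C for at least 48 hr. Viability was read as ATP luminescence.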
HT1080 IDH1KD tx: kills HT-1080 cells with IDH1 knockdown; HT-1080 IDH1 knockdown viability, ATP luminescence, 48 h; 2% of 360,000 active; Potency, µM (doses to about 46.1 µM), usual class: cytotoxic; AID 686971
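Viability of IDH1-knockdown HT-1080 fibrosarcoma cells was assessed by CellTiter-Glo after 48 h at 37 °C with titrated compound; concentration-effect curves were classified by fit quality and response size.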
TDP1 cell noCPT: qHTS for Inhibitors of human tyrosyl-DNA phosphodiesterase 1 (TDP1): qHTS in cells in absence of CPT; DT40 Tdp1-/- hTDP1 cells, no CPT, ATP luminescence, 48 h; Potency, µM (highest dose often 46.2 µM), actives largely listed as inhibitors; 15% of 420,000 active; AID 686978, 2013; note: nearly all actives have a fitted effect of over 55% in size
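Cells were dispensed at 400 per well, compounds added by pin tool, plates incubated ≥48 hr at 37 °C, then CellTiter-Glo added for 30 min at room temperature before luminescence reading. Line: DT40 Tdp1-/- complemented with hTDP1; camptothecin omitted.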
HT1080NT lethal: kills 2HG-producing HT-1080-NT fibrosarcoma cells; 1.6% of 360,000 active; Potency, µM (series often up to 46.1 µM), most hits filed as cytotoxic; HT-1080-NT fibrosarcoma viability, CellTiter-Glo ATP luminescence, 48 h; AID 686970;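 note: NT is the 2HG producing partner of a matched IDH1 knockdown line; nearly all actives have a fitted effect of over 55% in size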
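Viability of the 2HG-overproducing fibrosarcoma line after 48 hours of compound exposure at 37 degrees C was determined by luminescence with CellTiter-Glo, and concentration-effect curves were then fitted and categorized.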
IL1B secr inh: blocks inflammasome-driven IL-1 beta release; THP-1 LPS/ATP IL-1B secretion, AlphaLISA, 16 h; stronger effect = lower value; activity change, % at 57.5 µM; 4.7% of 360,000 active; in the data active = activity change below about -50%; inconclusive = mostly about -30% to -49%
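Secreted IL-1B measured by AlphaLISA bead assay after 16 h compound exposure of THP-1 cells; compounds (final up to 57.5 uM) added 1 h before LPS (250 ng/mL) and ATP (1.25 mM) stimulation; lower signal means less secretion.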
Large screens that a line does not name were inactive; ! = not confirmed by another sample. Most compounds without a hit are left out; they make up all but 19% or so of the library. Unless noted, calls come from the whole dose curve; as a rule, active = well fitted curve in the direction sought with a large enough effect; inconclusive = small, poorly fitted or top-dose-only effect, or another doubt; inactive = no such curve, though single readings can be large; an effect the other way counts as inactive or inconclusive.

CC(C)(C)C(=O)OCOP(=O)(COCCn1cnc2c(N)ncnc21)OCOC(=O)C(C)(C)C	none (no result: uPA generation, HT1080 IDH1KD tx, HT1080NT lethal, IL1B secr inh)
COc1ccc(NC(=S)N2CCC(Cc3ccccc3)CC2)cc1	TDP1 cell CPT 10.3µM, TDP1 cell noCPT 5.17µM, IL1B secr inh -58.0
CC1CC=C(O)C12OCC(C)(C)CO2 (configuration not stated)	none
CCOC(=O)c1ccc(NC(=O)C2CCN(C(=O)c3ccc(OC)c(OC)c3)CC2)cc1	TDP1 cell CPT inconclusive, TDP1 cell noCPT 20.6µM
CCCCCCCCN1C(=O)[C@H](CC(=O)NCCCC)C[C@@]2(C(=O)OC)CCCCC=C12	TDP1 cell CPT 16µM, HT1080 IDH1KD tx inconclusive, TDP1 cell noCPT 12µM, HT1080NT lethal inconclusive (no result: uPA generation, IL1B secr inh)
O=C1CCc2ccccc2O1	none
CCCCC/C=C/C=C1/C(=O)C=C[C@@H]1C/C=C\CCCC(=O)O	none (no result: uPA generation, HT1080 IDH1KD tx, HT1080NT lethal, IL1B secr inh)
COc1ccc(CN2CCNC(=O)C2CC(=O)N(C)Cc2nonc2C)c(F)c1 (configuration not stated)	none
Cc1nc2nc(NC(=O)c3ccc(C(C)(C)C)cc3)[nH]n2c(=O)c1Cc1ccccc1	none (no result: uPA generation, HT1080 IDH1KD tx, HT1080NT lethal, IL1B secr inh)
Brc1cccc(OCCCCN2CCCCC2)c1	TDP1 cell noCPT inconclusive, IL1B secr inh inconclusive
CC(=O)Nc1ccc(-c2ccnc3c2CC(C)(C(=O)NC(C)C)O3)cc1 (configuration not stated)	HT1080NT lethal inconclusive (no result: uPA generation)
CCc1nc2ccc(C(=O)Nc3cc(-c4ccccc4)ccc3OC)cn2c1N(C)Cc1ccc(OC)cc1	TDP1 cell CPT 7.31µM, TDP1 cell noCPT 8.2µM, IL1B secr inh inconclusive (no result: uPA generation)
CC(C)C(=O)NC(c1ccc([N+](=O)[O-])cc1)c1c(O)ccc2ccccc12 (configuration not stated)	TDP1 cell CPT 18µM, HT1080 IDH1KD tx inconclusive, TDP1 cell noCPT inconclusive, HT1080NT lethal inconclusive, IL1B secr inh -88 (no result: uPA generation)
COc1ccc(C(=O)c2ccc(Cl)cc2)cc1	TDP1 cell noCPT inconclusive, HT1080NT lethal inconclusive
COc1ccc(N2CCN(C3CCCN(Cc4ccc(F)cc4Cl)C3)CC2)cc1 (configuration not stated)	TDP1 cell CPT inconclusive, TDP1 cell noCPT inconclusive
CCSc1nnc(CNC(=O)C23CC4CC(CC(C4)C2)C3)n1C1CCCCC1	TDP1 cell CPT 23µM, TDP1 cell noCPT 26µM
CC(=O)N1N=C(c2ccc(C)cc2)CC1c1cn(-c2ccccc2)nc1-c1cccs1 (configuration not stated)	TDP1 cell CPT 16.4µM, TDP1 cell noCPT inconclusive (no result: uPA generation, HT1080 IDH1KD tx, HT1080NT lethal, IL1B secr inh)
COc1ccc(CCNC(=O)C/C(C)=N/NC(=O)c2cnccn2)cc1	none
CCOC(=O)N1CCN(C(=O)c2ccc(Cn3c(=S)[nH]c4cc5c(cc4c3=O)OCO5)cc2)CC1	TDP1 cell CPT 23µM, TDP1 cell noCPT 16µM (no result: uPA generation)
CCN(CC)c1nc(NC2CCN(C)CC2)c2cc(OC)c(OC)cc2n1	TDP1 cell CPT 5.6µM, HT1080 IDH1KD tx inconclusive, TDP1 cell noCPT 10µM, HT1080NT lethal inconclusive (no result: uPA generation, IL1B secr inh)
Cc1ccc(C(O)c2nc3ccccc3n2C)cc1 (configuration not stated)	TDP1 cell noCPT inconclusive
Cc1ccc(N(C(=O)c2snc(C(N)=O)c2N)C(C(=O)NCc2ccccc2)c2ccncc2)c(C)c1 (configuration not stated)	TDP1 cell CPT inconclusive, TDP1 cell noCPT inconclusive, IL1B secr inh -51.0
CCCNC(=O)CNC(=O)c1ccccc1OCC(=O)Nc1ccc(Br)cc1	TDP1 cell noCPT inconclusive (no result: uPA generation, HT1080 IDH1KD tx, HT1080NT lethal, IL1B secr inh)
COCCn1c(SCC(=O)c2cc(C)n(C)c2C)nc2ccccc2c1=O	TDP1 cell CPT inconclusive, TDP1 cell noCPT 13µM, IL1B secr inh inconclusive
CCOC(=O)N1CCN(CCC(=O)Nc2cccc(F)c2)CC1	none (no result: uPA generation, HT1080 IDH1KD tx, HT1080NT lethal, IL1B secr inh)
CCOC(=O)C1=CCN(S(=O)(=O)c2ccccc2Br)C1c1cccc(F)c1 (configuration not stated)	TDP1 cell CPT inconclusive, TDP1 cell noCPT inconclusive (no result: uPA generation)
